PubChem BioAssay (NCI)
This is part of a sample that, as a whole, favours compounds with a hit. Of some 79,000 tested, about 15% had one in any assay. Active and inactive are the calls of the source. No stated cut-off is given here; in the data, active means growth inhibition above about 70%; inactive means the rest.

How the values were obtained:
[1] = NCI Yeast Anticancer Drug Screen. Data for the rad52 strain (AID 147);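 further: 0% = growth of vehicle-treated control cultures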; conditions: S. cerevisiae rad52 mutant growth inhibition, active compounds read high
Outline: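 Read-out: growth inhibition versus vehicle-treated controls. Cells were a DNA repair-deficient yeast strain treated with compounds.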

[2] = NCI Yeast Anticancer Drug Screen. Data for the wt1 strain (AID 149);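 further: 0% = growth of vehicle-treated wt1 cultures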; conditions: S. cerevisiae wt1 strain (SPY 50644) growth inhibition, active compounds read high
Outline: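 Measured: growth of wt1 yeast under compound versus vehicle treatment, reported as inhibition.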

[3] = NCI Yeast Anticancer Drug Screen. Data for the rad50EPP+ strain (AID 151);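 further: 0% = growth of vehicle-treated control cultures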; conditions: S. cerevisiae rad50 mutant strain, active compounds read high
Outline: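 Growth inhibition read against vehicle controls in rad50EPP+ yeast, a strain altered in DNA damage repair, after compound exposure.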

[4] = NCI Yeast Anticancer Drug Screen. Data for the mgt1 strain (AID 153); conditions: S. cerevisiae mgt1 mutant growth inhibition, active compounds read high
Outline: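 mgt1 yeast grown with test compound; read-out is growth inhibition versus vehicle-treated cultures.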

[5] = NCI Yeast Anticancer Drug Screen. Data for the rad50 strain (AID 155);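 further: 0% = growth of vehicle-only cultures of the same strain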; conditions: S. cerevisiae rad50 strain growth inhibition, active compounds read high
Outline: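 Growth of the mutant yeast was measured after compound exposure and referenced to vehicle-treated cultures.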

[6] = NCI Yeast Anticancer Drug Screen. Data for the mec2-1 strain (AID 157); conditions: S. cerevisiae mec2-1 strain, active compounds read high
Outline: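 Yeast mec2-1 mutant treated with compound. Readout: growth inhibition vs vehicle controls.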

[7] = NCI Yeast Anticancer Drug Screen. Data for the rad14 strain (AID 159);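 further: 0% = growth of vehicle-treated control cultures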; conditions: S. cerevisiae rad14 strain growth inhibition, active compounds read high
Outline: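 Here, inhibition of yeast growth was measured after compound exposure, using a strain with a genetic defect in DNA damage repair and vehicle-treated cultures as the reference.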

[8] = NCI Yeast Anticancer Drug Screen. Data for the sgs1 mgt1 strain (AID 161);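 further: 0% = growth of cultures given vehicle only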; conditions: S. cerevisiae sgs1 mgt1 strain, active compounds read high
Outline: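 Genetically altered yeast, compound exposure, growth inhibition relative to vehicle.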

[9] = NCI Yeast Anticancer Drug Screen. Data for the CLN2oe strain (AID 163);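 further: 0% = growth of vehicle-only control cultures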; conditions: S. cerevisiae CLN2oe strain, active compounds read high
Outline: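 Read-out: yeast growth inhibition, expressed relative to vehicle-only controls. The strain bears an engineered cell-cycle alteration.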

[10] = NCI Yeast Anticancer Drug Screen. Data for the cln2 rad14 strain (AID 165);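 further: 0% = growth equal to vehicle treated cultures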; conditions: S. cerevisiae cln2 rad14 strain, active compounds read high
Outline: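 cln2 rad14 yeast strain; compound exposure; growth inhibition read vs vehicle controls.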

[11] = NCI Yeast Anticancer Drug Screen. Data for the bub3 strain (AID 167); conditions: S. cerevisiae bub3 mutant strain, active compounds read high
Outline: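 Whole-cell yeast assay. The mutant strain was incubated with compounds, and growth inhibition was determined by comparison with vehicle-treated cells.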

[12] = NCI Yeast Anticancer Drug Screen. Data for the wt2 strain (AID 169);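 further: 0% = growth of vehicle-treated yeast cultures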; conditions: S. cerevisiae wt2 strain growth inhibition, active compounds read high
Outline: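 Read-out: growth inhibition versus vehicle-treated control cultures after compound exposure of the yeast strain.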

[13] = NCI Yeast Anticancer Drug Screen. Data for the mlh1 strain (AID 171);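 further: 0% = growth of vehicle-treated control cultures of the same strain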; conditions: S. cerevisiae mlh1 strain growth inhibition, active compounds read high
Outline: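 Read-out: growth inhibition versus vehicle controls. Strain: engineered yeast with a defined DNA repair or cell cycle defect, compound-treated.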

[14] = NCI Yeast Anticancer Drug Screen. Data for the sgs1 strain (AID 173);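 further: 0% = growth of vehicle-only control cultures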; conditions: S. cerevisiae sgs1 mutant, active compounds read high
Outline: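 Read-out: yeast growth inhibition relative to vehicle controls, following compound exposure of a strain with a defined DNA repair/cell cycle alteration.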

[15] = NCI Yeast Anticancer Drug Screen. Data for the mlh1 rad18 strain (AID 175); conditions: S. cerevisiae mlh1 rad18 strain growth inhibition, active compounds read high
Outline: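 Yeast w/ defined DNA-repair lesions; compound exposure; growth vs vehicle controls → % inhibition.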

[16] = NCI Yeast Anticancer Drug Screen. Data for the rad18 strain (AID 177); conditions: S. cerevisiae rad18 mutant growth inhibition, active compounds read high
Outline: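 Readout: growth inhibition vs vehicle controls. Cells: genetically altered yeast strain, DNA repair defect.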

[17] = at 5.0 µM (retest, dose inferred, filed as 0.5)
[18] = at 50.0 µM (retest, dose inferred, filed as 5.0)

Measured: growth inhibition

OC(CC(O)(C(F)(F)F)C(F)(F)F)c1ccc(C(O)CC(O)(C(F)(F)F)C(F)(F)F)cc1 (stereo unspecified)
inactive: [1]; at 1.2 µM 47% | [1]; at 3.7 µM 64% | [2]; at 1.2 µM 23% | [2]; at 3.7 µM 32% | [3]; at 1.2 µM -2% | [3]; at 3.7 µM 0% | [3]; at 11.0 µM 9% | [3]; at 33.0 µM 25% | [3]; at 100.0 µM 60% | [4]; at 1.2 µM 22% | [4]; at 3.7 µM 22% | [5]; at 1.2 µM 35% | [5]; at 3.7 µM 50% | [5]; [17] 36% | [6]; at 1.2 µM 18% | [6]; at 3.7 µM 38% | [6]; [17] 42% | [7]; at 1.2 µM 26% | [7]; at 3.7 µM 19% | [8]; [17] 26% | [9]; at 1.2 µM 3% | [9]; at 3.7 µM 68% | [10]; [17] 68% | [11]; at 1.2 µM -2% | [11]; at 3.7 µM 37% | [11]; [17] 15% | [12]; at 1.2 µM -1% | [12]; at 3.7 µM 17% | [13]; at 1.2 µM 19% | [13]; at 3.7 µM 11% | [14]; at 1.2 µM 26% | [14]; at 3.7 µM 26% | [15]; [17] 47% | [16]; at 1.2 µM 40% | [16]; at 3.7 µM 41%
active: [1]; at 11.0 µM 95% | [1]; at 33.0 µM 99% | [1]; at 100.0 µM 99% | [2]; at 11.0 µM 94% | [2]; at 33.0 µM 99% | [2]; at 100.0 µM 100% | [4]; at 11.0 µM 91% | [4]; at 33.0 µM 99% | [4]; at 100.0 µM 99% | [5]; at 11.0 µM 92% | [5]; at 33.0 µM 98% | [5]; [18] 100% | [5]; at 50.0 µM 99% | [5]; at 100.0 µM 92% | [6]; at 11.0 µM 94% | [6]; at 33.0 µM 99% | [6]; [18] 100% | [6]; at 50.0 µM 99.5% | [6]; at 100.0 µM 99% | [7]; at 11.0 µM 95% | [7]; at 33.0 µM 99% | [7]; at 100.0 µM 99% | [8]; [18] 100% | [8]; at 50.0 µM 99.5% | [9]; at 11.0 µM 99% | [9]; at 33.0 µM 99% | [9]; at 100.0 µM 100% | [10]; [18] 100% | [10]; at 50.0 µM 99.2% | [11]; at 11.0 µM 95% | [11]; at 33.0 µM 99% | [11]; [18] 100% | [11]; at 50.0 µM 99.5% | [11]; at 100.0 µM 99% | [12]; at 11.0 µM 98% | [12]; at 33.0 µM 99% | [12]; at 100.0 µM 100% | [13]; at 11.0 µM 90% | [13]; at 33.0 µM 99% | [13]; at 100.0 µM 99% | [14]; at 11.0 µM 87% | [14]; at 33.0 µM 99% | [14]; at 100.0 µM 99% | [15]; [18] 99% | [15]; at 50.0 µM 99.3% | [16]; at 11.0 µM 91% | [16]; at 33.0 µM 98% | [16]; at 100.0 µM 97%

OC(c1ccccc1)(c1ccccc1)c1nccc2ccccc12
active: [1]; at 100.0 µM 81% | [5]; at 100.0 µM 70% | [6]; at 50.0 µM 75% | [8]; at 50.0 µM 71.5% | [11]; at 100.0 µM 75% | [14]; at 100.0 µM 71% | [15]; [18] 74%
inactive: [1]; at 1.2 µM 40% | [1]; at 3.7 µM 39% | [1]; at 11.0 µM 48% | [1]; at 33.0 µM 62% | [2]; at 1.2 µM 3% | [2]; at 3.7 µM -3% | [2]; at 11.0 µM 26% | [2]; at 33.0 µM -2% | [2]; at 100.0 µM 29% | [3]; at 1.2 µM 14% | [3]; at 3.7 µM 14% | [3]; at 11.0 µM 32% | [3]; at 33.0 µM 13% | [3]; at 100.0 µM 0% | [4]; at 1.2 µM -11% | [4]; at 3.7 µM 8% | [4]; at 11.0 µM 11% | [4]; at 33.0 µM 15% | [4]; at 100.0 µM 51% | [5]; at 1.2 µM 4% | [5]; at 3.7 µM 15% | [5]; [17] 14% | [5]; at 11.0 µM 24% | [5]; at 33.0 µM 39% | [5]; [18] 50% | [5]; at 50.0 µM 67.7% | [6]; at 1.2 µM 0% | [6]; at 3.7 µM 3% | [6]; [17] 2% | [6]; at 11.0 µM 9% | [6]; at 33.0 µM 7% | [6]; [18] 40% | [6]; at 100.0 µM 49% | [7]; at 1.2 µM 3% | [7]; at 3.7 µM 2% | [7]; at 11.0 µM 3% | [7]; at 33.0 µM 3% | [7]; at 100.0 µM 39% | [8]; [17] -4% | [8]; [18] 58% | [9]; at 1.2 µM 25% | [9]; at 3.7 µM 34% | [9]; at 11.0 µM 28% | [9]; at 33.0 µM 35% | [9]; at 100.0 µM 59% | [10]; [17] 6% | [10]; [18] 7% | [10]; at 50.0 µM 55.4% | [11]; at 1.2 µM 14% | [11]; at 3.7 µM 22% | [11]; [17] 0% | [11]; at 11.0 µM 25% | [11]; at 33.0 µM 25% | [11]; [18] 45% | [11]; at 50.0 µM 60.6% | [12]; at 1.2 µM -56% | [12]; at 3.7 µM -17% | [12]; at 11.0 µM -31% | [12]; at 33.0 µM -21% | [12]; at 100.0 µM 38% | [13]; at 1.2 µM -2% | [13]; at 3.7 µM 12% | [13]; at 11.0 µM 5% | [13]; at 33.0 µM 14% | [13]; at 100.0 µM 54% | [14]; at 1.2 µM 15% | [14]; at 3.7 µM 3% | [14]; at 11.0 µM 4% | [14]; at 33.0 µM 16% | [15]; [17] 12% | [15]; at 50.0 µM 51% | [16]; at 1.2 µM 0% | [16]; at 3.7 µM 14% | [16]; at 11.0 µM 27% | [16]; at 33.0 µM 55% | [16]; at 100.0 µM 63%
